Data taken from the supplement of paper PMC10338343.
± gives the standard deviation. Over roughly 3,700 sequences, “pre-steady-state target cleavage rate” has its median near 0.02; the highest 2% begin near 0.23. Many of the other results were omitted from the sample, so the highest values are more common in it than they were.

tested on: MILI (PIWIL2) piRISC loaded with Kctd7 piRNA (26 nt); assay: pre-steady-state target cleavage rate (min^-1); MIWI and MILI are mouse PIWI proteins and EfPiwi is from a freshwater sponge; tags in brackets are library labels; higher = faster piRNA-guided slicing of the target; details: guide: Kctd7 piRNA 5'p-UGUUAAUCUCUCAGAGAAGGUGACAG; auxiliary factor: 500 nM mouse GTSF1
Protocol: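 Cleave-'n-Seq: a library of target RNAs (target site embedded in constant flanks, ACAGCATTCCGCGTTAGTGATATCCG... 5' flank; DNA-blocked outside the site) at 0.1 nM was incubated with 1 nM active mouse MILI or MIWI piRISC (synthetic 5'-monophosphorylated piRNA guide) with or without 500 nM mouse GTSF1 at 33 °C for 1 min to 16 h. Uncleaved targets were sequenced and normalised to non-target controls, and the pooled three trials were fitted to a burst-and-steady-state model to give the pre-steady-state cleavage rate (min^-1; k3 is constrained to at most 1e-4). Sequence is the target site only; target names encode pairing extent (gX:gY) and contiguous / 1-mismatch / 2-mismatch / bulge geometry. Fits with R² ≤ 0 are excluded.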

Row | Sequence | pre-steady-state target cleavage rate
1 | UAGUGACAGACCUUCUCUGUGAGAUAAACA | 0.0102 ± 0.0046
2 | UAGUCUGUCACCAUCUCUGAGAGAUUUACA | 0.124 ± 0.018
3 | UAGUGAGAUCACCUUCUCUGAGAGAUUAACA | 0.178 ± 0.015
4 | UAGUGACUGUCCUUCUCUGAGAGAUUAACA | 0.2 ± 0.016
5 | UAGUGUGUCACCUUCUCUGAGAGAUUAAACA | 0.214 ± 0.029
6 | UAGUCUGUCACCUACUCUGAGAGAAUAACA | 0.0882 ± 0.017
7 | UAGUCAGUCACCUUCUCUGAGAGAUUAAGA | 0.135 ± 0.024
8 | UAGUCUGUCACCAUCACUGAGAGAUUAACA | 0.11 ± 0.0083
9 | UAGUCUGUCACCUUCUCUGAGAGGAUUAACA | 0.174 ± 0.019
10 | UAGUCUGUCACCUUCUCUGAGAGUAUAACA | 0.122 ± 0.022
11 | UAGUGUGUCACCUUCUCUGAGAGAUUAAUCA | 0.18 ± 0.032
12 | UAGUGUGUCACCUUUCUCUGAGAGAUUAACA | 0.187 ± 0.016
13 | UAGUGAGUCACCUUCUGAGAGAGAUUAACA | 0.074 ± 0.011
14 | UAGUGAGUCACCUUCUCUGAGAGAUCUAACA | 0.171 ± 0.035
15 | UAGUGAGUCACCUUCUCUGAGAGAUUUAACA | 0.225 ± 0.04
16 | UAGUGUGUCACCUACUCUGAGACAUUAACA | 0.0742 ± 0.019
17 | UAGUCUGUCACCUUCUCUGAGAGAUUUUGA | 0.0133 ± 0.0061
18 | UAGUGACACACCUUCUCUGAGAGAUCAACA | 0.0804 ± 0.024
19 | UAGUGAGUCACCUUCUCUGAGAGAUUCAACA | 0.279 ± 0.054
20 | UAGUGUGUCACCUUCUCGGAGAGAUUAACA | 0.153 ± 0.017
21 | UAGUGAGUCACCUACUCUGAGAGAUUUACA | 0.164 ± 0.053
22 | UAGUGAGUCACCUUCUCUGAGAGUUUAUGA | 0.275 ± 0.092
23 | UAGUGUGUCACCUACUCUGAGAGAUUAUGA | 0.0343 ± 0.015
24 | UAGUGACAGUCCUUCUCUGAGGAGAUUAACA | 0.00431 ± 0.0026

Row | Sequence | pre-steady-state target cleavage rate
25 | UAGUGACACACCAACUCUGAGAGAUUAAGA | 0.018 ± 0.0037
26 | UAGUGUGUCACCUUCUCUGAGAGUUAAACA | 0.146 ± 0.049
27 | UAGUCUGUCACCUUCUCUGAGAGAUUAAUA | 0.118 ± 0.02
28 | UAGUGACUCACCUUCUCUGAGAGAUUAAACA | 0.251 ± 0.035
29 | UAGUGUGUCACCUUCUCCGAGAGAUUAACA | 0.373 ± 0.1
30 | UAGUGUGUCACCUUGUCUGAGAGAUUAACA | 0.134 ± 0.021
31 | UAGUGACACACCUUCUCUGAGAGAAAUACA | 0.0296 ± 0.013
32 | UAGUGACAGACCUUCUCUGAGAGAUUCAACA | 0.177 ± 0.04
33 | UAGUGACAGUGGAAGAGUGACAGAUUAACA | < 0.0001
34 | UAGUCUGUCACCUUCUCUGAGAGAUUAAACA | 0.147 ± 0.018
35 | UAGUGAGUCACCUUCUCUGAGAUAUUAACA | 0.115 ± 0.017
36 | UAGUCUGUGACGUUCUCUGAGAGAUUAACA | 0.147 ± 0.01
37 | UAGUCUGUCACCUUCUCUGAGAGAUUUAACA | 0.245 ± 0.023
38 | UAGUGACAGUGGAAGAGUGAGGAGAUUAACA | < 0.0001
39 | UAGUGACACACCUUCUCUGAGAGAUUCAACA | 0.244 ± 0.061
40 | UAGUGAGGUCACCUUCUCUGAGAGAUUAACA | 0.242 ± 0.016
41 | UAGUGAGUCACCUUCUCUGAGAGUUUAUCA | 0.132 ± 0.049
42 | UAGUGUCUCACCUUCUCUGAGAGAUUUACA | 0.196 ± 0.043
43 | UAGUGACAGACGUACUCUGAGAGAUUAACA | 0.014 ± 0.0034
44 | UAGUGACUCACCUUCUCUGAGAGCAUUAACA | 0.144 ± 0.016
45 | UAGUGUGUCACCUACUCUGAGAGAUUAUCA | 0.239 ± 0.049
46 | UAGUCUGUCACCUUCUCUGAGAGAUUGAACA | 0.214 ± 0.029
47 | UAGUCUGUCACCUUCUCUGAGAGAUAUAACA | 0.235 ± 0.03
48 | UAGUGAGUCACCUUCUCUGAGAGAUUAAAA | 0.135 ± 0.037

Row | Sequence | pre-steady-state target cleavage rate
49 | UAGUCUGUCACCUUCUCUAAGAGAUUAACA | 0.138 ± 0.0097
50 | UAGUGAGUCACCUUCUCUGAGAGAUUUUCA | 0.145 ± 0.044
51 | UAGUGUGUCACCUUCUCUGAGAGAUUAACG [g2:g25:cont:t1G] | 0.267 ± 0.02
52 | UAGUCUUGUCACCUUCUCUGAGAGAUUAACA | 0.341 ± 0.058
53 | UAGUGUGUCACCUUCUCUGAGAGUAUAACA | 0.181 ± 0.072
54 | UAGUGAGUCACCUUCUCUGAGAGAUUAACA [g2:g24:cont:t1A] | 0.25 ± 0.021
55 | UAGUGACACACCUUCAGUGAGAGAUUAACA | 0.0881 ± 0.016
56 | UAGUGACUCACCUUCUCUGAGAGAUUCACA | 0.314 ± 0.091
57 | UAGUGUGUCACCUACUCUGAGAGAUUUUGA | 0.0414 ± 0.016
58 | UAGUGACACACCUACUCUGAGACAUUAACA | 0.0243 ± 0.0072
59 | UAGUGACUCACCUUCUCGAGAGAUUAACA | 0.02 ± 0.0065
60 | UAGUGAGUCAGCUUCUCUGAGAGAUUAACA | 0.158 ± 0.013
61 | UAGUGACACAGGAUCUCUGAGAGAUAUUGA | < 0.0001
62 | UAGUGUGUCACCUUCUCUGAGAGAUUAACU [g2:g25:cont:t1U] | 0.187 ± 0.015
63 | UAGUCAGUCACCUUCUCUGAGAGUUUAACA | 0.261 ± 0.041
64 | UAGUGACAGACCUUAUCUGAGAGAUUAACA | 0.0894 ± 0.017
65 | UAGUCUGUCACCUUCUCUGAGAGAUCAACA | 0.114 ± 0.018
66 | UAGUGAGUCACCUUCUCUGAGAGAUUAAA | 0.202 ± 0.045
67 | UAGUCUGUCACCAACUCUGAGAGAUUAAGA | 0.047 ± 0.0083
68 | UAGUGACAGUGGAACUCUGACAGAUUAUCA | < 0.0001
69 | UAGUGACACCACCUUCUCUGAGAGAUUAACA | 0.184 ± 0.017
70 | UAGUCUGUCACCUUCAUCUGAGAGAUUAACA | 0.204 ± 0.052
71 | UAGUGACAGUCCUUCUCAGAGAGAUUUACA | 0.0138 ± 0.0054
